A short description of test [1]: sensitizers of A549 cells to miR-34 induction, primary screen, imaging, A549 dox-inducible miR-34, nuclei and caspase counts (AID 1347080;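 active means compounds whose cell count with miR-34 switched on is under 0.7 times the count with it off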). The following applies: A549 miR-34 inducible, Hoechst nuclei count, 48 h.
The nature of test [2]: survival rescue of mitochondrial mutant cells in low glucose, primary screen, MELAS cybrids, Rieske KO mouse fibroblasts, CellTiter-Glo (AID 1508586;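 active means mean z-score across replicates of 1.96 or higher in either the MELAS or the Rieske mutant cell line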;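 further: z relative to plate mean and SD of compound and empty wells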). Background: In ATP-based viability assays light output follows the ATP content of the culture.
The nature of test [3]: ovarian cancer cell viability with rucaparib, profiling panel, oncology-focused library, rucaparib conditional (AID 1508598). Conditions: patient-derived ovarian cancer cells, CellTiter-Glo viability, 144 h, stronger effect = lower value.
Test [4] is described as follows: liver-stage malaria parasite growth inhibition, primary screen, cell-based, HepG2, luciferase luminescence, HepG2 viability (AID 624349; in the data active means parasite load remaining mostly below about 12%, no sharp cut-off; inactive means mostly above about 10%;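 further: 100% = mean of DMSO negative control wells on the same plate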). The following applies: P. berghei liver stage in HepG2, luciferase luminescence, concentration not given here; parasite load remaining: stronger effect = lower value; viability: measured here: HepG2 viability without parasites.
In test [5] the target is NAD(+) hydrolase SARM1 (Homo sapiens) (UniProt Q6SZW1). Put plainly: SARM1 TIR NADase inhibitors, cell lysate, NAD-Glo luminescence (AID 1508614;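 active means compound whose remaining NAD level is above about 45 nM, limit read from the data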). Conditions: SAM-TIR HEK293T lysate NADase, at 1 µM, stronger effect = higher value.
Test [6] in a line: viability rescue of complex I mutant cybrids, primary screen, cell-based, galactose medium, ATP luminescence (AID 1645843;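 active means z-score of at least 1.8 in each of two replicates, scored against plate mean and spread of sample wells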;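 further: positive z means more ATP and so rescue of galactose-driven cybrid death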). The following applies: complex I mutant cybrid cells, 72 h, stronger effect = higher value.
Setting [7] is: stronger effect = lower value, cell number ratio, induced over uninduced.
The mark [8] stands for this setting: measured here: relative caspase fold change +Dox/-Dox.
Where [9] appears, read: measured here: total cells with miR-34 induction, stronger effect = lower value.
Setting [10] is: measured here: total cells without miR-34 induction.
The mark [11] stands for this setting: MELAS cybrid survival, CellTiter-Glo 48 h, stronger effect = higher value.
Where [12] appears, read: Rieske KO mouse fibroblast survival, CellTiter-Glo 72 h.

Four compounds from PubChem BioAssay can be followed below.

Each structure is given as a SMILES string. Activity calls are given as the source filed them.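 How the source made its calls, unless noted: active means normalized viability below 100% at a tested concentration; inactive means the rest.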

One may read the viability as a read-out of living cells in per cent, often relative to untreated cells.

Chain of NAD(+) hydrolase SARM1 (Homo sapiens) (Q6SZW1 whole entry, looked up): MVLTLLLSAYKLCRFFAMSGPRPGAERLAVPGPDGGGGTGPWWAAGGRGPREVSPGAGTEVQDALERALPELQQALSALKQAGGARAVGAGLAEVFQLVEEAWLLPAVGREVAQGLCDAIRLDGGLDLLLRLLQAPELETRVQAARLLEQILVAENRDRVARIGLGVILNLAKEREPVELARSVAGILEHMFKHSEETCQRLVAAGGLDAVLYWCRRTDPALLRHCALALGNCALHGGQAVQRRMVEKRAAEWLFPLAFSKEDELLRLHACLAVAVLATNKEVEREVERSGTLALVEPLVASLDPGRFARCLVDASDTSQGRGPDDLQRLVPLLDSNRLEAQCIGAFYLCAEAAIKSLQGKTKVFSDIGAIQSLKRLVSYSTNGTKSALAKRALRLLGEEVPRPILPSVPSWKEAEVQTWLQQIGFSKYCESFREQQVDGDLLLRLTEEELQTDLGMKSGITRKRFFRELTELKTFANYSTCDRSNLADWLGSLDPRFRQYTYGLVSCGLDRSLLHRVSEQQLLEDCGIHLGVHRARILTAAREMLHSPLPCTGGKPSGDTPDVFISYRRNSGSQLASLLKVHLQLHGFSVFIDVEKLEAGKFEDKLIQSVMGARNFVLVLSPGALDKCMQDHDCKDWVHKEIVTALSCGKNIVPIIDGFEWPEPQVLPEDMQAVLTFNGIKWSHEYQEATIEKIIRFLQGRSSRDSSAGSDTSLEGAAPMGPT

Consider `O=C(O[C@H]1CN2CCC1CC2)N1CCc2ccccc2C1c1ccccc1` (stereo not given in full), for which the fold change in test [1] (setting [7]) was 0.932 (inactive); in test [1] (setting [8]) it was 0.636. Further, the cell count was 6880 in test [1] (setting [9]) and 7380 in test [1] (setting [10]). The z-score is -0.171 (inactive) in test [2] (setting [11]) and 0.000903 in test [2] (setting [12]).

Regarding `CN(C)CCSSCCNC(=O)C1CCN(C(=O)CSc2ccc(Cl)cc2)CC1`, the fold change is 0.922 (inactive) in test [1] (setting [7]) and 0.314 in test [1] (setting [8]). Further, the cell count in test [1] (setting [9]) is 7870; in test [1] (setting [10]) it was 8530. Further, the z-score is -0.0132 (inactive) in test [2] (setting [11]) and 1 in test [2] (setting [12]). The viability in test [3] (at 0.000305 µM, OCI-C5x cells, with rucaparib 10 µM, 100% = cells with rucaparib alone) is 118% (inactive); in test [3] (at 0.000305 µM, OCI-C5x cells, without rucaparib), 110% (inactive); in test [3] (at 0.000305 µM, OCI-P5x cells, with rucaparib 20 µM, 100% = cells with rucaparib alone), 103% (inactive); in test [3] (at 0.000305 µM, OCI-P5x cells, without rucaparib), 95.4% (active); in test [3] (at 0.00122 µM, OCI-C5x cells, with rucaparib 10 µM, 100% = cells with rucaparib alone), 117% (inactive); in test [3] (at 0.00122 µM, OCI-C5x cells, without rucaparib), 112% (inactive). Further, the viability in test [3] (at 0.00122 µM, OCI-P5x cells, with rucaparib 20 µM, 100% = cells with rucaparib alone) was 102% (inactive); in test [3] (at 0.00122 µM, OCI-P5x cells, without rucaparib) it was 101% (inactive); in test [3] (at 0.00488 µM, OCI-C5x cells, with rucaparib 10 µM, 100% = cells with rucaparib alone) it was 126% (inactive); in test [3] (at 0.00488 µM, OCI-C5x cells, without rucaparib) it was 112% (inactive); in test [3] (at 0.00488 µM, OCI-P5x cells, with rucaparib 20 µM, 100% = cells with rucaparib alone), 109% (inactive); in test [3] (at 0.00488 µM, OCI-P5x cells, without rucaparib), 103% (inactive). For the same compound, the viability in test [3] (at 0.0195 µM, OCI-C5x cells, with rucaparib 10 µM, 100% = cells with rucaparib alone) is 122% (inactive); in test [3] (at 0.0195 µM, OCI-C5x cells, without rucaparib), 105% (inactive); in test [3] (at 0.0195 µM, OCI-P5x cells, with rucaparib 20 µM, 100% = cells with rucaparib alone), 106% (inactive); in test [3] (at 0.0195 µM, OCI-P5x cells, without rucaparib), 100% (active); in test [3] (at 0.0781 µM, OCI-C5x cells, with rucaparib 10 µM, 100% = cells with rucaparib alone) it was 129% (inactive); in test [3] (at 0.0781 µM, OCI-C5x cells, without rucaparib) it was 112% (inactive). In addition, the viability is 103% (inactive) in test [3] (at 0.0781 µM, OCI-P5x cells, with rucaparib 20 µM, 100% = cells with rucaparib alone); 95.1% (active) in test [3] (at 0.0781 µM, OCI-P5x cells, without rucaparib); 124% (inactive) in test [3] (at 0.313 µM, OCI-C5x cells, with rucaparib 10 µM, 100% = cells with rucaparib alone); 91.9% (active) in test [3] (at 0.313 µM, OCI-C5x cells, without rucaparib); 98.4% (active) in test [3] (at 0.313 µM, OCI-P5x cells, with rucaparib 20 µM, 100% = cells with rucaparib alone); 89.4% (active) in test [3] (at 0.313 µM, OCI-P5x cells, without rucaparib). For the same compound, the viability is 120% (inactive) in test [3] (at 1.25 µM, OCI-C5x cells, with rucaparib 10 µM, 100% = cells with rucaparib alone); 112% (inactive) in test [3] (at 1.25 µM, OCI-C5x cells, without rucaparib); 93.2% (active) in test [3] (at 1.25 µM, OCI-P5x cells, with rucaparib 20 µM, 100% = cells with rucaparib alone); 90.1% (active) in test [3] (at 1.25 µM, OCI-P5x cells, without rucaparib); 137% (inactive) in test [3] (at 5 µM, OCI-C5x cells, with rucaparib 10 µM, 100% = cells with rucaparib alone); 140% (inactive) in test [3] (at 5 µM, OCI-C5x cells, without rucaparib). In addition, the viability in test [3] (at 5 µM, OCI-P5x cells, with rucaparib 20 µM, 100% = cells with rucaparib alone) was 88.3% (active); in test [3] (at 5 µM, OCI-P5x cells, without rucaparib) it was 87.3% (active).

On to `CO/N=C(\C(=O)N[C@@H]1C(=O)N2C(C(=O)O)=C(C[N+]3(C)CCCC3)CS[C@H]12)c1csc(N)n1`, for which the parasite load remaining in test [4] is 85.4% (inactive). Also, the viability in test [4] turned out to be 76.2%. The fold change is 0.925 (inactive) in test [1] (setting [7]) and 0.702 in test [1] (setting [8]). In addition, the results for the cell count in test [1] (setting [9]) and in test [1] (setting [10]) were 8990 and 9720, respectively. Besides, the z-score is -1.62 (inactive) in test [2] (setting [11]) and -0.496 in test [2] (setting [12]). In test [5], the remaining NAD is 10 nM (inactive).

As for `COc1ccccc1Cn1ncc2[nH]c(-c3ccccc3OC)nc21`, the fold change in test [1] (setting [7]) was 0.835 (inactive); in test [1] (setting [8]), 1.7. The cell count in test [1] (setting [9]) turned out to be 7580; in test [1] (setting [10]), 9090. Moreover, the figures for the z-score in test [2] (setting [11]), in test [2] (setting [12]) and in test [6] were -0.341 (inactive), -0.0244 and 2.62 (active), respectively.
